Test results reported in PubChem BioAssay AID588856 (National Center for Advancing Translational Sciences (NCATS), 2011).
Out of some 410,000 compounds screened, about 3,100 (0.76%) were called active. The sample holds actives, similar compounds and a random draw of the others, so the mix is not that of the screen. Values without a mark were called inactive. The call rests on the fitted dose curve; in most records, active means well fitted cell-killing curve with a large enough effect; inactive means no such curve, though single readings can be large or run the other way.

Assay: qHTS for Inhibitors of TGF-b: Cytotox Counterscreen
Conditions: HepG2 CAGA-GFP viability, ATP luminescence, 18 h; series mostly up to 46.1 µM; activity change, negative = cytotoxicity: at the top concentration
Procedure, shortened: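 CellTiter-Glo luminescence gave cytotoxicity after 18 hours at 37 degrees C. The cells were HepG2 CAGA-GFP in 1% FBS DMEM, stimulated with 500 pg/mL TGF-beta after compound addition. %Activity was normalised to no-cell wells (complete cell-killing) and DMSO (no toxicity), and curves were fitted and classified.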
Potency means the concentration at half of the fitted maximal effect.

SMILES	activity change, negative = cytotoxicity	Potency
O=C(/C=C/c1ccccc1)Nc1cc(-c2nc3cc(Cl)ccc3o2)ccc1Cl	-69.3%	–
CC1CCCCN1S(=O)(=O)c1ccc(F)c(C(=O)Nc2ccccc2C(F)(F)F)c1 (centres undefined)	-15%	–
CC(C)(C)OC(=O)N(Cc1ccco1)S(=O)(=O)c1ccccc1Br	49%	–
COc1ccc(N(CC(=O)N/N=C/c2cccs2)S(=O)(=O)c2ccc(OC)c(OC)c2)cc1	-14.7%	–
CCc1nnc(NS(=O)(=O)c2ccc(N=Cc3c(C)[nH]n(-c4ccc(C)cc4)c3=O)cc2)s1	–	8.91 µM (active)
Cc1ccc2c(c1)N(C(=O)CCC(=O)NCc1ccccc1F)CC(C)O2 (centres undefined)	-1.52%	–
Cc1ccc(F)cc1NC(=O)CCSc1nc(-c2ccco2)cc(C(F)(F)F)n1	-14.5%	–
O=C(CSc1nnc(-c2ccncc2)n1-c1ccccc1)Nc1ccc(Cl)c(Cl)c1	-32.6%	–
CN(C)c1ccc(/C=C/c2sc3ccccc3[n+]2C)cc1	-41.5%	–
O=C(CN1c2ccccc2S(=O)(=O)c2ccccc21)Nc1cccc(C(F)(F)F)c1	-28.4%	–
Cc1nnc(N2CCCC(C(=O)NCCN(C)C)C2)c2nn(-c3ccccc3)c(C)c12 (centres undefined)	-5.42%	–
CCn1c(CC(=O)Nc2ccc(C)cc2)nnc1SCC(=O)Nc1nc(C)cs1	-0.792%	–
COc1ccc(Cn2c(C(=O)O)c(CNCCc3cccs3)c3ccc(OC)cc32)cc1	-6.96%	–
CCC(C)c1ccc2oc(-c3ccc(NC(=O)c4cc5ccccc5o4)cc3)nc2c1 (centres undefined)	0.606%	–
COc1ccc(-c2onc(C)c2C)cc1S(=O)(=O)NCCc1ccccc1	-6.23%	–
O=C(CC(NCc1cccnc1)C(=O)O)Nc1ccc(O)cc1 (centres undefined)	-1.55%	–
O=C(C[C@H]1C/C=C\C[C@@H](NC(=O)OCC2c3ccccc3-c3ccccc32)C(=O)O[C@@H](c2ccccc2)CNC1=O)N[C@H](CO)Cc1ccccc1	–	12.6 µM (active)
Fc1ccc(Nc2nc(SCc3ccccc3Cl)nc3ccccc23)cc1	–	17.8 µM (active)
c1ccc2c(CCN3CCNC[C@H]3Cc3cccc4ccccc34)cccc2c1	–	12.6 µM (active)
COc1cccc(CNCCSc2nnnn2C)c1OCc1ccccc1Cl	-33%	–
CCCn1c(=N)n(CC(O)COc2ccccc2OC)c2ccccc21 (centres undefined)	-35.5%	–
CCc1ccc2oc(-c3ccc(NC(=O)c4cc5ccccc5o4)cc3)nc2c1	-9.98%	–
CSc1ccccc1-c1nnc(NC(=O)c2ccc3c(c2)OCCO3)o1	-17%	–
O=C1O/C(=C\c2ccc(O)cc2)C(O)=C1c1ccc(O)cc1	-5.76%	–
COc1ccc(/C=C/c2ccnc3ccccc23)cc1OC	-19.3%	–

SMILES	activity change, negative = cytotoxicity	Potency
CS(=O)c1ccc(/C=C2\C=Cc3ccccc32)cc1 (centres undefined)	-28.8%	–
CCC(C)Cn1c(O)cc2nn(-c3nc4ccccc4s3)c(=O)c-2c1C (centres undefined)	-4.55%	–
CCC(C)Nc1oc(-c2ccc(COc3ccc(Cl)cc3)o2)nc1C#N (centres undefined)	-37.5%	–
CCc1ccccc1N(C)C(=O)C1CCCN(c2ncnc3onc(-c4ccc(F)cc4)c23)C1 (centres undefined)	1.08%	–
O=C(NCc1ccccc1)C(=O)NCC(c1ccco1)S(=O)(=O)c1ccc(Cl)cc1 (centres undefined)	-15.4%	–
O=C(CSc1nc(Nc2ccc(F)c(F)c2)c2ccccc2n1)c1ccc(Cl)cc1	-28.6%	–
CCN(CC)CCOc1ccc2c(c1)C(=NNC(=O)c1ccccn1)c1cc(OCCN(CC)CC)ccc1-2	–	15.8 µM (active)
COc1ccccc1-c1ccnc2[nH]n(-c3ccccc3)c(=O)c12	-6.7%	–
N=c1n(CCc2ccccc2)c2ccccc2n1Cc1ccccc1F	3.66%	–
COc1ccc(NC(=O)Nc2cccc(-c3noc(C)n3)c2)cc1	-21.4%	–
Nc1ccccc1N	-29.9%	–
CN(C)C(CNC(=O)Cc1ccc([N+](=O)[O-])cc1)c1ccccc1 (centres undefined)	-13.6%	–
Cc1cccc(CS(=O)(=O)c2ncc(Cl)c(C(=O)Nc3ccc(F)cc3)n2)c1	–	10 µM (active)
S=C(NCCCc1cnc[nH]1)NCCCN(Cc1ccc(Cl)c(Cl)c1)c1ccc(Br)cn1	–	10 µM (active)
O=C(O)CCS(=O)(=O)c1ccc(-c2ccccc2)cc1	-29.8%	–
COc1cccc(CNC(=O)c2ccc3c(c2)N(Cc2ccc(C(F)(F)F)cc2)C(=O)c2ccccc2S3)c1OC	-21.3%	–
Cc1ccc(Oc2ccc3c(c2)C(=O)N(c2cccc4cccnc24)C3=O)cc1	18.4%	–
Cc1c(Cl)cccc1NC(=O)Cn1cc(C(=O)c2cccs2)c2ccccc21	-18.1%	–
O=C(OCc1nc2ccccc2[nH]1)C1CCCCC1	-12.4%	–
Cc1c(C)n(Cc2ccc(Cl)cc2)c2ccc(C(=O)N3CCN(c4ccccc4F)CC3)cc12	-37.6%	–
CN(NC(=O)c1ccccc1F)c1nc(C(F)(F)F)nc2ccccc12	-1.05%	–
C(=Nc1ccc(/C=C/c2ccnc3ccccc23)cc1)Nc1ccc(/C=C/c2ccnc3ccccc23)cc1	-43.2%	–
CCOC(=O)[C@H]1[C@H]2COc3cc(OC)ccc3[C@@H]2N2C(=O)N(c3ccc(Br)cc3)C(=O)[C@@]12C	-17.1%	–
COc1ccc(C2=Nn3c(nnc3-c3ccccc3OC)SC2)cc1OC1CCCC1	–	17.8 µM (active)
